From PubChem BioAssay
M1 antag – human M1 muscarinic receptor antagonists, primary screen, CHO-K1 cells, Fluo-8 calcium fluorescence, 1536-well | 1.3% of 360,000 active | CHO-K1 hM1, ACh EC80 antagonist | Muscarinic acetylcholine receptor M1 (Homo sapiens), P11229 | AID 588852, 2011 | inhibition, % at 3 µM;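 active means percent inhibition above its own plate's cutoff, namely the mean of that plate's compound wells plus 3 SD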;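 further: peak over basal fluorescence ratio during 140 s after agonist addition; 0% = ACh EC80 plus DMSO and 100% = DMSO alone without agonist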
Target sequence (P11229 whole entry, looked up): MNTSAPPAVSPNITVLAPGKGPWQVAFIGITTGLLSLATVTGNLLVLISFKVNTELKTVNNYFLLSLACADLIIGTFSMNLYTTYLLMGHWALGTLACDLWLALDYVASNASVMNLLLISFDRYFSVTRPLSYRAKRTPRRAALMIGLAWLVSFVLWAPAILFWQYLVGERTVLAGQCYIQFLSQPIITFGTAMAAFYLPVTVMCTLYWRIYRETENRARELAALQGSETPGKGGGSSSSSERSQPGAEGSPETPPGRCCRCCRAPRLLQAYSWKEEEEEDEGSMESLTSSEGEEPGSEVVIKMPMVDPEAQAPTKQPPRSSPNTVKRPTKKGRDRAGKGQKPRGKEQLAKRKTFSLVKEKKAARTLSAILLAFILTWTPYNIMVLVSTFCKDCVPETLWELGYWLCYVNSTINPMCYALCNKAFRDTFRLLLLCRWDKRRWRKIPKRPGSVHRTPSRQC
M1 ag – human M1 muscarinic receptor agonists, primary screen, Fluo-8 calcium fluorescence, CHO-K1 cells, HTS. Muscarinic acetylcholine receptor M1 (Homo sapiens), P11229. CHO-K1 hM1, agonist mode; 0% DMSO, 100% acetylcholine EC100. activation, % at 3 µM. 0.33% of 360,000 active. AID 588814, 2011;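 active means activation above the run's mean compound activation plus 3 SD, cut at about 16% in these data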;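 further: peak over basal fluorescence ratio within a 140 s kinetic read after compound addition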
M1 ag parental – counter-screen for M1 agonists: effect in parental CHO-K1 cells | Fluo-8 calcium fluorescence; scaled to maximal ATP response, vehicle zero | AID 602248, 2012 | 0.48% of 360,000 active | activation, % at 3 µM; in the data active means activation above about 15%;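 further: untransfected CHO-K1 host cells lacking M1 receptor as counterscreen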
CHO-K1 Ca antag – counter-screen for M1 antagonists: effect in parental CHO-K1 cells; ATP-induced calcium, Fluo-8 fluorescence; inhibition, % at 3 µM; 0.6% of 360,000 active; AID 602250;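 active means inhibition above a per-plate cutoff, the plate's mean sample inhibition plus 3 SD, cut at about 24% in these data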;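 further: 0% = DMSO plus EC80 ATP and 100% = DMSO alone without ATP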
CHRM1 PAM – human M1 muscarinic receptor positive allosteric modulators, primary screen, CHO-K1 cells, Fluo-8 calcium fluorescence, 1536-well; Muscarinic acetylcholine receptor M1 (Homo sapiens), P11229; CHO-K1 hM1, ACh EC20; 0% = ACh EC20, 100% = maximal ACh; activation, % at 3 µM; 0.088% of 360,000 active; in the data active means activation above about 19%, passing the limit was not always enough
M1 PAM parental – nonselective calcium activators in parental CHO-K1 cells, primary screen, counter-screen for M1 PAM project, cell-based, Fluo-8 calcium fluorescence, full deck, 1536-well; ATP EC20; 0% at ATP EC20, 100% at ATP max; activation, % at 3 µM; 0.02% of 360,000 active; AID 602247, 2012;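 active means activation above the run cutoff, the mean activation of all test compounds plus 3 SD, cut at about 40% in these data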;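 further: peak over basal fluorescence ratio in a 140 s read after ATP addition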
The depositor's hits bear a star. Hits are enriched below; roughly 2.4% of the tested compounds scored in any of these assays.

SMILES	M1 antag	M1 ag	M1 ag parental	CHO-K1 Ca antag	CHRM1 PAM	M1 PAM parental
CCN(CC)C(=O)[C@H]1C[C@H](CC(=O)NCc2ccco2)C(=O)N2CCc3c([nH]c4cc(CCC(=O)N(C)C)ccc34)[C@]12C	-6	-6	0	-17	1	-2
COc1cccc(CNCc2ccc(OC)c3ccccc23)c1OC	22	-1	23*	12	-9	-1
O=[N+]([O-])c1cccc(OCCCN2CCC(Cc3ccccc3)CC2)c1	77*	-8	1	-8	-30	8
Cc1ccc(NC(=S)N2CCN(c3ccccn3)CC2)cc1C	4	-4	2	8	-5	-23
CCSc1nnc(-c2ccncc2)o1	-6	-3	0	-4	5	8
Cc1cccc(C)c1NC(=O)COC(=O)c1c2c(nc3ccccc13)/C(=C\c1ccc3c(c1)OCO3)CCC2	32	42*	41*	28*	-16	-3
O=c1[nH]c(Cc2cccs2)nc2scc(-c3ccc(Cl)cc3)c12	7	-4	1	-2	-1	18
O=C1CCCN1CCCNc1nc(NCc2ccccc2)nc2ccsc12	101*	92*	86*	84*	-33	-16
CN(C)c1ccc(/C=C/C(=O)c2c(O)c3ccccc3oc2=O)cc1	12	30*	32*	3	-12	9
CCN(Cc1ccc(C#CCCO)cc1)CC1CCCN(CCc2cccc(F)c2)C1 (stereo not drawn)	52*	-8	0	2	-28	2
Cn1cc2cc([N+](=O)[O-])ccc2n1	4	23*	0	0	1	10
CC[n+]1ccccc1/C=C/c1ccc(N(C)C)cc1	-6	-6	3	3	7	19
COc1ccc([C@H]2C[C@H](O)[C@@H](n3cc(C4CC4)nn3)CN2C(=O)c2cccs2)cc1	-11	0	0	-17	8	14
CCOC(=O)[C@@H]1[C@H]2COc3cc(OC)ccc3[C@H]2N2C(=O)N(c3cccc(F)c3)C(=O)[C@@]12C	31*	0	-1	16	-18	-8
Nc1c(Cl)ncnc1NCC(O)CO (stereo not drawn)	-11	-4	0	2	8	-19
C=CCNc1nc(N)c([N+](=O)[O-])c(N2CCCCCC2)n1	-11	-7	5	-13	5	16
O=C(Cc1ccc(NC(=O)C2CCCN(C(=O)c3ccccc3)C2)cc1)Nc1ccc(C(=O)N2CCOCC2)cc1 (stereo not drawn)	-14	-1	0	-18	9	3
COc1ccc(C(O)c2nc(-c3cccc(F)c3)cs2)cc1 (stereo not drawn)	-14	1	3	-8	5	15
Cc1ccc(-c2cc(C(=O)N3CCN(c4ncccn4)CC3)c3ccccc3n2)cc1	31*	0	3	0	-13	10
CN(C)CCCNCCCNC(=O)/C(=N\O)c1ccccc1	-4	-7	1	-17	4	28
CC(C)NC(=O)C1(C)CCN1C(=O)c1ccccc1F (stereo not drawn)	-23	1	0	10	9	-3
O=C(NCc1cccnc1)c1cc([N+](=O)[O-])ccc1N1CCOCC1	-1	20*	1	-24	0	23
COC(=O)CNC(=S)NC(=O)c1ccc(C(C)(C)C)cc1	72*	-7	0	-6	-24	7
Cc1c(NC(=O)COC(=O)c2c3c(nc4ccccc24)CCCC3)c(=O)n(-c2ccccc2)n1C	-2	-14	0	3	-5	-7
COC(C(=O)Nc1ccc(F)cc1)c1ccccc1 (stereo not drawn)	-6	1	0	15	7	-2
SMILES	M1 antag	M1 ag	M1 ag parental	CHO-K1 Ca antag	CHRM1 PAM	M1 PAM parental
COc1ccc(C(=O)NCCNc2ncc(C(F)(F)F)cc2Cl)cc1[N+](=O)[O-]	6	-6	4	-5	-6	-1
CCOC(=O)/C(=C/C=C1\Sc2cc(OCC)c(OCC)cc2N1CC)C(C)=O	27	70*	46*	30*	-21	-15
Cc1c(OCc2ccccc2)cccc1OCc1ccccc1	-4	0	0	-5	4	-10
CCOC(=O)C1=CCN(S(=O)(=O)c2ccccc2Br)C1c1ccc(Cl)c(Cl)c1 (stereo not drawn)	13	-4	1	29*	-6	2
Cc1ccc(C(C)C)c2c1C(c1ccc3c(c1)OCO3)CC(=O)O2 (stereo not drawn)	-1	21*	9	-11	-1	15
CN(Cc1ccccc1)S(=O)(=O)c1ccc(N2CCCC2=O)cc1	4	1	16*	23	-1	1
COc1ccc(C(CC(=O)Nc2nccs2)C(C)C)cc1 (stereo not drawn)	10	-3	19*	3	-6	3
COc1ccc(COc2ccc(S(=O)(=O)N3CCCC3)cc2C(N)=O)cc1F	0	-10	7	-6	1	6
Cc1ccc([N+](=O)[O-])cc1NC(=O)Nc1cccc(F)c1	34	4	13	26*	-21	-22
CS(=O)(=O)N1CCN(c2ccccc2NC(=O)c2ccc3c(c2)OCCO3)CC1	-4	-5	19*	-6	3	6
O=C(NCCc1nc2ccccc2[nH]1)c1ccc(Cl)c([N+](=O)[O-])c1	29*	-8	3	9	-27	19
CC(C)c1ccc(CNC(=O)C2(C)CCCN2C)cc1 (stereo not drawn)	-10	-9	0	-6	2	8
COc1ccc(Cl)cc1Cn1c(C)c(C(=O)NCc2ccc(C#N)cc2)sc1=O	44*	-3	4	-5	-32	8
